# Source: PubChem BioAssay (Tox21)
# Results filed as inconclusive are left out. A call without a number means that no potency is given here. Unmarked numbers belong to inactive results. Calls of active or inactive are those of the source. Unless noted, calls come from the whole dose curve; as a rule, active = well fitted curve in the direction sought with a large enough effect in the repeat runs; inconclusive = weak or mixed curves; inactive = no such curve, though single readings can be large; an effect the other way counts as inactive or inconclusive.
# How the values were obtained:
# [1] = target: Retinoic acid receptor RXR-alpha (Homo sapiens) (UniProt P19793); assay: qHTS assay to identify small molecule agonists of the RXR signaling pathway (AID 1159527; calls by dose curve; note: nearly all actives have a fitted effect of over 35% in size)
# How it was run: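 Read-out: beta-lactamase FRET ratio (405 nm excitation, 460 and 530 nm emission) after 2 hr substrate loading at room temperature. Cells were RXR-alpha-UAS-bla HEK 293T treated with compounds for 16 hr in 2% charcoal-stripped FBS medium.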
# [2] = qHTS assay to identify small molecule agonists of the RXR signaling pathway - cell viability counter screen (AID 1159529); note: series mostly up to about 77 µM; nearly all actives have a fitted effect of over 50% in size
# How it was run: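 HEK 293T RXRa-bla cells, 2% CS-FBS; 5 h settle; cpd 16 h 37 C, 5% CO2; CellTiter-Glo 30 min RT, luminescence. Tetraoctyl ammonium bromide as positive control.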
# [3] = qHTS assay to identify small molecule antagonists of the retinoic acid receptor (RAR) signaling pathway (AID 1159552; note: nearly all actives have a fitted effect of over 50% in size)
# How it was run: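 Cells of the C3RL4 line were seeded, incubated overnight, then dosed with compounds in DMSO followed immediately by retinol (1 uM final). Six hours later luciferase detection reagent went in; signal was measured after 30 min at RT.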
# [4] = qHTS assay to identify small molecule agonists of the retinoic acid receptor (RAR) signaling pathway (AID 1159553); note: potency is the fitted concentration of half-maximal effect
# How it was run: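 C3RL4 RARE-luciferase cells were seeded at 1,000/well and grown overnight at 37 C, then exposed to compounds for 6 hr at 37 C, 5% CO2. Luciferase reagent was added and luminescence was read after 30 min at room temperature.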
# [5] = qHTS assay to identify small molecule antagonists of the estrogen related receptor (ERR) signaling pathway from Tox21 library - cell viability counter screen (AID 1224834); note: nearly all actives have a fitted effect of over 30% in size
# How it was run: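 ERR reporter cells, 2,000 per well, rested 6 h, then exposed to compound in DMSO for 17.5 hours at 37 C. Viability read as fluorescence after 30 min with CellTiter-Fluor.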
# [6] = target: Luciferin 4-monooxygenase (Photinus pyralis) (UniProt P08659); assay: qHTS assay to identify small molecule inhibitors of firefly luciferase (AID 1224835); note: nearly all actives have a fitted effect of over 25% in size; note: potency is the fitted concentration of half-maximal effect; for activity change, negative = inhibition: series mostly up to about 120 µM
# How it was run: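 Biochemical qHTS: compounds run as interplate titrations against purified firefly enzyme, with D-luciferin and ATP each at its KM concentration. Light output recorded by CCD imaging.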
# [7] = qHTS assay to identify small molecule agonists of the constitutive androstane receptor (CAR) signaling pathway - cell viability counter screen (AID 1224836); note: series mostly up to about 92 µM; nearly all actives have a fitted effect of over 45% in size
# How it was run: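 HepG2-CYP2B6-hCAR, 2500 cells/well, 4 h pre-incubation; cpd 15 conc + PK11195 0.75 uM final; 23 h, 37 C/5% CO2; CellTiter-Fluor, fluorescence.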
# [8] = qHTS assay to identify small molecule antagonists of the constitutive androstane receptor (CAR) signaling pathway - cell viability counter screen (AID 1224837); note: series mostly up to about 92 µM; nearly all actives have a fitted effect of over 45% in size
# How it was run: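 HepG2 cells stably carrying hCAR and CYP2B6-2.2kb reporter, stimulated with 50 nM CITCO and compounds at 15 concentrations for 23 h at 37 C. Viability measured by CellTiter-Fluor fluorescence.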
# [9] = target: Nuclear receptor subfamily 1 group I member 3 (Homo sapiens) (UniProt Q14994); assay: qHTS assay to identify small molecule agonists of the constitutive androstane receptor (CAR) signaling pathway (AID 1224839); note: nearly all actives have a fitted effect of over 15% in size; note: potency is the fitted concentration of half-maximal effect; for activation: series mostly up to about 92 µM
# How it was run: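 HepG2-CYP2B6-hCAR cells, 2500/well, 4 h pre-incubation; compounds 15 conc.; PK11195 0.75 uM final; 24 h, 37 C/5% CO2; ONE-Glo luciferase read.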
# [10] = qHTS assay to identify small molecule antagonists of the estrogen related receptor signaling pathway with the pleiotropic PPARgamma coactivator (PGC) from Tox21 10K library - cell viability counter screen (AID 1224840; active = well fitted cell-killing curve with a large enough effect in the repeat runs, not every such curve was filed as active; note: nearly all actives have a fitted effect of over 40% in size)
# How it was run: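 PGC/ERR cells (2,000/well) plated 6 h, then compound-treated for 17.5 h at 37 C. Viability measured by CellTiter-Fluor fluorescence after 30 min at 37 C, multiplexed with the pathway assay.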
# [11] = qHTS assay to identify small molecule antagonists of the retinoid acid receptor (RAR) signaling pathway - cell viability counter screen (AID 1159551); note: nearly all actives have a fitted effect of over 35% in size
# How it was run: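 C3RL4 RARE-luciferase cells, 1,000/well, incubated overnight, then dosed with compound plus 1 uM retinol (final). After 6 hr at 37 C, viability read by CellTiter-Glo ATP luminescence following 30 min at room temperature.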
# [12] = target: Nuclear receptor subfamily 1 group I member 3 (Homo sapiens) (UniProt Q14994); assay: qHTS assay to identify small molecule antagonists of the constitutive androstane receptor (CAR) signaling pathway (AID 1224838); note: nearly all actives have a fitted effect of over 40% in size
# How it was run: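 HepG2 cells stably carrying hCAR and a CYP2B6-2.2kb luciferase reporter, seeded 4 hrs before compound (15 concentrations). Stimulated with 50 nM CITCO for 24 hr at 37 C. ONE-Glo luminescence read after 30 min at room temperature.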
# [13] = qHTS assay to identify small molecule antagonists of the estrogen related receptor signaling pathway with the pleiotropic PPARgamma coactivator (PGC) from Tox21 10K library (AID 1224841; call rule not given here; note: series mostly up to about 92 µM; actives are mostly falling curves and most rising ones were filed inactive; nearly all actives have a fitted effect of over 50% in size)
# How it was run: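 PGC/ERR cell line, 2,000 cells/well, pre-incubated 6 hours at 37 C, then exposed to compounds for 18 hours at 37 C; luciferase read with One-Glo luminescence after 30 min at room temperature.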
# [14] = qHTS assay to identify small molecule agonists of the estrogen related receptor signaling pathway with the pleiotropic PPARgamma coactivator (PGC) from Tox21 10K library (AID 1224842); note: nearly all actives have a fitted effect of over 15% in size; note: potency is the fitted concentration of half-maximal effect
# How it was run: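 PGC/ERR reporter cell line, 2,000 cells per well, incubated 6 h at 37 C before 23 nL compound in DMSO was added. After 18 h at 37 C, One-Glo luminescence read following 30 min at room temperature.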
# Luciferin 4-monooxygenase (Photinus pyralis), sequence (P08659 whole entry, looked up): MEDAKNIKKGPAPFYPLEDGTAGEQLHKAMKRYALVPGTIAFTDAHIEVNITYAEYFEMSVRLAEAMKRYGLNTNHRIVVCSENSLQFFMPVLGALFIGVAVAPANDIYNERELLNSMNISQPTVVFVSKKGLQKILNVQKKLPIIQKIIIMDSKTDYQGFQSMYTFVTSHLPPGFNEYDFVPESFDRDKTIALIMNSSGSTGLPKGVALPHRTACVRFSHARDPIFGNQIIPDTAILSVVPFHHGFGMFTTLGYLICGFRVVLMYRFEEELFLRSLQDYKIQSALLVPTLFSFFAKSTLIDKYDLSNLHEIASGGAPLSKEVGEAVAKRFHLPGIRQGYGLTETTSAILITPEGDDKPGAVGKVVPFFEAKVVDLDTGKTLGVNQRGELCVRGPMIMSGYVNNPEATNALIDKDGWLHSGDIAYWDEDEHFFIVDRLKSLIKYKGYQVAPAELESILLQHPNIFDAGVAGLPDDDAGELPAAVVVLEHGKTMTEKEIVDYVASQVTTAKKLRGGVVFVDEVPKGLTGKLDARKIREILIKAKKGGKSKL
# Nuclear receptor subfamily 1 group I member 3 (Homo sapiens), sequence (Q14994 whole entry, looked up): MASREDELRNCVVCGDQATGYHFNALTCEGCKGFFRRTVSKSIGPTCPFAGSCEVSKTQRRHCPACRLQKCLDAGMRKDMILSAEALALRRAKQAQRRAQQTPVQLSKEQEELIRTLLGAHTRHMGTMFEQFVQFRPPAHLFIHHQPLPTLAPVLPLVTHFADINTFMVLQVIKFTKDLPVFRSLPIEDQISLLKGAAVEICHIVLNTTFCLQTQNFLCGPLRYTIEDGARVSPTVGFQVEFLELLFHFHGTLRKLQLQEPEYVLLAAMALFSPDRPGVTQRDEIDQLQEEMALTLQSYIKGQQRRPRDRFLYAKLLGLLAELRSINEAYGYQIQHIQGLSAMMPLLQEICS
# Retinoic acid receptor RXR-alpha (Homo sapiens), sequence (P19793 whole entry, looked up): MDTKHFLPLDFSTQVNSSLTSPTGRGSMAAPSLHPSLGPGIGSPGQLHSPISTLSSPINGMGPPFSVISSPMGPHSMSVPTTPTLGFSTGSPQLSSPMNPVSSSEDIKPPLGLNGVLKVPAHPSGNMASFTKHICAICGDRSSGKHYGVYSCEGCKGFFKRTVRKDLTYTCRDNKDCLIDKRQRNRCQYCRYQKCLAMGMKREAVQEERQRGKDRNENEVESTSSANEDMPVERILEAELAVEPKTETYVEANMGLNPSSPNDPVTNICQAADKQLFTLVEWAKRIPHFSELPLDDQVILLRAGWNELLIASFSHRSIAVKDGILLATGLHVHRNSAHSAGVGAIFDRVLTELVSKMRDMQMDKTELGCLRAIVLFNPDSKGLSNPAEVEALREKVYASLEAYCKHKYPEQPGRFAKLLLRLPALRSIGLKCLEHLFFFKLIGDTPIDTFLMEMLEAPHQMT
smiles,measurement,setting,value
COC(=O)N[C@H](C(=O)N[C@@H](Cc1ccccc1)[C@@H](O)CN(Cc1ccc(-c2ccccn2)cc1)NC(=O)[C@@H](NC(=O)OC)C(C)(C)C)C(C)(C)C,Potency,[1],inactive
same,Potency,[2],inactive
same,Potency,[3],inactive
same,Potency,[4],inactive
same,Potency,[5],inactive
same,Potency,[6],inactive
same,Potency,[7],inactive
same,Potency,[8],inactive
same,Potency,[9],inactive
same,Potency,[10],inactive
O=C1Nc2ccc([N+](=O)[O-])cc2C1=O,Potency,[1],inactive
same,Potency,[2],inactive
same,outcome,[11],inactive
same,Potency,[3],inactive
same,Potency,[4],inactive
same,Potency,[6],inactive
same,Potency,[7],inactive
same,Potency,[8],inactive
same,Potency,[12],inactive
same,Potency,[10],inactive
CCCCCCCOC(=O)CCC,Potency,[1],inactive
same,Potency,[2],inactive
same,Potency,[3],inactive
same,Potency,[4],inactive
same,Potency,[5],inactive
same,Potency,[6],inactive
same,Potency,[7],inactive
same,Potency,[8],inactive
same,Potency,[12],inactive
same,Potency,[9],inactive
same,Potency,[10],inactive
same,Potency,[13],inactive
same,Potency,[14],inactive
CC1=NN(c2cc(Cl)c(S(=O)(=O)O)cc2Cl)C(=O)C1N=Nc1ccc(S(=O)(=O)O)cc1 (stereo not given),Potency,[1],inactive
same,Potency,[2],inactive
same,outcome,[11],inactive
same,Potency,[6],inactive
OCC(CBr)(CBr)CBr,Potency,[1],inactive
same,Potency,[2],inactive
same,outcome,[11],inactive
same,Potency,[4],inactive
same,Potency,[5],inactive
same,Potency,[6],70.7 µM (active)
same,Potency,[7],inactive
same,Potency,[8],inactive
same,Potency,[12],inactive
same,Potency,[10],inactive
O=C1CCCCCCCCCCC(=O)OCCO1,Potency,[1],inactive
same,Potency,[2],inactive
same,outcome,[11],inactive
same,Potency,[4],inactive
same,Potency,[5],inactive
same,Potency,[6],inactive
same,Potency,[7],inactive
same,Potency,[8],inactive
same,Potency,[12],inactive
same,Potency,[9],inactive
same,Potency,[10],inactive
COc1ccc(Nc2ccc(OC)cc2)cc1,Potency,[1],inactive
same,Potency,[2],inactive
same,outcome,[11],inactive
same,Potency,[3],inactive
same,Potency,[4],4.94 µM (active)
same,Potency,[6],20.4 µM (active)
same,Potency,[7],inactive
same,Potency,[8],inactive
same,Potency,[12],inactive
same,Potency,[9],17.5 µM (active)
same,Potency,[10],inactive
same,Potency,[14],27.8 µM (active)
NC(Cc1ccc(F)cc1)C(=O)O (stereo not given),activation,[1],12.3% [at 6.98 µM]
same,"activity change, negative = cytotoxicity",[2],2.52% [at 6.97 µM]
same,"activity change, negative = cytotoxicity",[11],2.5% [at 8.39 µM]
same,"viability change, negative = cytotoxic",[5],0.439% [at 8.39 µM]
same,"activity change, negative = inhibition",[6],1.28% [at 10.5 µM]
same,"viability change, negative = cytotoxic",[10],2.83% [at 8.39 µM]
same,"activity, negative = inhibition",[13],25.2% [at 8.39 µM]
COC(=O)c1ccc2cc(C(=O)OC)ccc2c1,activation,[1],0.118% [at 15.8 µM]
same,"activity change, negative = cytotoxicity",[2],-6.68% [at 15.8 µM]
same,"activity change, negative = cytotoxicity",[11],0.0867% [at 19 µM]
same,"activity, negative = inhibition",[3],-32% [at 19 µM]
same,"viability change, negative = cytotoxic",[5],-1.01% [at 19 µM]
same,"activity change, negative = inhibition",[6],-7.06% [at 23.6 µM]
same,"viability change, negative = cytotoxic",[7],6.04% [at 19 µM]
same,"activity change, negative = cytotoxicity",[8],-9.38% [at 19 µM]
same,"viability change, negative = cytotoxic",[10],1.78% [at 19 µM]
same,"activity, negative = inhibition",[13],221% [at 19 µM]
C=CCCCCCCCCO,Potency,[1],inactive
same,Potency,[2],inactive
same,outcome,[11],inactive
same,Potency,[5],inactive
same,Potency,[6],inactive
same,Potency,[7],inactive
same,Potency,[8],inactive
same,Potency,[10],inactive
